Reference: PubChem BioAssay (NCI)
This is part of a sample that, as a whole, favours compounds with a hit. Of some 83,000 tested, about 20% had one in any assay.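 Note: values are percent growth. 100 is the growth of untreated cells, values between 100 and 0 indicate rising inhibition; between -100 and 0 indicates cell death.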 Values without a mark were called inactive. Activity calls are given as the source filed them. The calls were made as follows: active = growth percent below 10; inactive = the rest.

What follows are molecules tested on NCI-H226 lung (assay: NCI-60 one-dose screen, 48 h (100 = growth as untreated, 0 = no growth, -100 = all killed)). Conditions: 10 µM unless noted.

Row | Compound | growth [%]
1 | CC1=NN(c2cccc(Cl)c2)C(=O)/C1=C\c1cn(-c2nc(N3CCOCC3)nc(N3CCOCC3)n2)c2ccccc12 | 99.8
2 | O=C(Nc1ccccc1)Nc1ccc(Nc2ncnc3sc4c(c23)CCCC4)cc1 | 89.9
3 | O=c1c(N=Nc2nccs2)c(-c2ccccc2)[nH]n1-c1nc(-c2ccccc2)cs1 | 56.2
4 | CCOP1(=O)CC(C)=C(Cl)C(P(=O)(O)O)C1 (stereo not given) | 99.9
5 | Cc1ccc(OCCn2ccc(=O)n(CCOc3ccc(Cl)cc3C(=O)c3cc(C)cc(C)c3)c2=O)cc1 | 62.9

The molecules below were run on NCI-H322M lung in the same assay as above. Conditions: 10 µM unless noted.

Row | Compound | growth
6 | C/C(CCC(=O)O)=N/Nc1ccc([N+](=O)[O-])cc1 | 93.5%
7 | Nc1nc2c(c3ncncc13)C(c1cccc(C(F)(F)F)c1)Cc1ncncc1-2 (stereo not given) | 39%
8 | COc1ccc(-c2nc(SCC(C)C)nc(Nc3ccc([N+](=O)[O-])cc3)c2C#N)cc1 | 86.8%
9 | Cn1c2c(cc(S(=O)(=O)c3ccccc3)c1=O)CCc1c-2cnn1-c1ccc(Cl)cc1 | 38.9%
10 | Nc1nc2c(c3cnccc13)C(c1cccc(Cl)c1)Cc1cnccc1-2 (stereo not given) | 40.1%
11 | CCCCCSc1ccc2nc(NC(=O)OCCC)sc2c1 | 50%
12 | CCCCCSc1ccc2nc(NC(=O)OCC)sc2c1 | 41.3%
13 | Cc1c(Cc2ccccc2)c(=O)oc2c(C)c(OCc3n[nH]c(=S)o3)ccc12 | 63.8%
14 | CCOC(=O)c1c(C)oc2ncnc(Nc3ccc(C(=O)NCCc4ccccc4)cc3)c12 | 92.9%
15 | COc1cc(/C=C/C(=O)c2ccc(F)cc2)ccc1OCCCCOc1cc2c(cc1OC)C(=O)N1CCCC1C=N2 (stereo not given) | 88.1%
16 | C=C(C)[C@@H]1CC[C@]2(COC(=O)c3ccccc3C(=O)O)CC[C@]3(C)[C@H](CC[C@@H]4[C@@]5(C)CCCNC(C)(C)[C@@H]5CC[C@]43C)[C@@H]12 | 93.3%
17 | O=C(CCCC(=O)Nc1ccc(Cn2nnc3cc(Cl)c(Cl)cc32)cc1)Nc1ccc(CN2N=NC3C=C(Cl)C(Cl)=CC32)cc1 (stereo not given) | 74%
18 | CCS(=O)(=O)OCCO[C@H]1Cc2cc3ccc(=O)oc3cc2OC1(C)C | 111%
19 | O=C1Nc2ccccc2/C1=C/c1cn(CC(O)Cn2cc(/C=C3\C(=O)Nc4ccccc43)c3ccccc32)c2ccccc12 (stereo not given) | -39.1% (active)
20 | COC(=O)Nc1nc2ccc(C(=O)c3ccccc3N(C)C3COC3)cc2[nH]1 | 49.5%
21 | COC(=O)/C=C/c1cc(O)c2oc(-c3ccc(O)c(O)c3)c(C(=O)OC)c2c1 | 48.7%
22 | CC(C)OC(=O)[C@H](C)N[P@@](=O)(OC[C@@]1(C)O[C@@H](n2cc(F)c(N)nc2=O)C[C@@H]1O[P@](=O)(N[C@@H](C)C(=O)OC(C)C)Oc1ccccc1)Oc1ccccc1 | 102%
23 | COc1cc2ncnc(Nc3ccc4c(cnn4C(=O)Nc4ccccc4)c3)c2cc1OC | 81.1%
24 | Cc1nnc(/N=C2\NC(=O)/C(=C/C=C/c3ccccc3)S2)s1 | 72.8%
25 | COC(c1ccccc1)C(Br)C(=O)c1ccccc1 (stereo not given) | 96.2%

Row | Compound | growth
26 | O=C1c2ccccc2CCc2ccccc21 | 92.7%
27 | COc1cc2ncnc(-n3ncc4cc(NC(=O)Nc5ccccc5)ccc43)c2cc1OC | 30.9%
28 | COc1cc(-c2cc3cnccc3c3nc(N)c4ccncc4c23)cc(OC)c1OC | 58.7%
29 | COc1cc(OC)c(NC(=O)n2ncc3cc(Nc4ncnc5ccccc45)ccc32)cc1Cl | 14.1%
30 | COc1cc(OC)cc(-c2ccc(-c3ccc(C(=N)N)cc3)s2)c1 | -89.3% (active)
31 | CC1(C)NCCC[C@]2(C)[C@H]3CC=C4[C@@H]5C[C@](C)(COC(=O)c6ccccc6C(=O)O)CC[C@]5(C)CC[C@@]4(C)[C@]3(C)CC[C@@H]12 | 91%
32 | Nc1ncn([C@@H]2O[C@H](CO)[C@@H](O)C2(F)F)c(=O)n1 | 70%
33 | CCOC(=O)c1cc(C(=O)c2ccc(Br)cc2)n2cc(C)cc(C)c12 | 96.7%
34 | Nc1nc2c(c3cnccc13)C(c1cccc(Br)c1)Cc1cnccc1-2 (stereo not given) | 31.5%
35 | O=C1/C(=C\c2cn(-c3nc(N4CCOCC4)nc(N4CCOCC4)n3)c3ccccc23)c2ccccc2N1c1c(Cl)cccc1Cl | 28.2%
36 | COc1cc2ncnc(-n3ncc4cc(NC(=O)Nc5ccc(Cl)c(C)c5)ccc43)c2cc1OC | 88.7%
37 | CC1=C[C@@H]2c3c(c(O)c(O)c4oc5cc(O)cc(O)c5c(=O)c34)[C@@H](c3cc(O)c(O)c4oc5cc(O)cc(O)c5c(=O)c34)[C@@H]2C(C)(C)C1 | 16.9%
38 | N=C(N)c1ccc(-c2ccc(-c3cc(Cl)cc(Cl)c3)s2)cc1 | -84.4% (active)
39 | COc1cc2ncnc(-n3ncc4cc(NC(=O)Nc5ccc(Cl)c(Cl)c5)ccc43)c2cc1OC | -46.1% (active)
40 | COC1=CC(c2ccc[nH]2)=N/C1=C\c1[nH]c(C)c(C(=O)CCCCC(=O)NC(C)(C)C)c1C | 45.7%
41 | CC1=NN(c2cccc(Cl)c2)C(=O)/C1=C\c1cn(-c2nc(N3CCOCC3)nc(N3CCOCC3)n2)c2ccccc12 | 91.9%
42 | O=C(Nc1ccccc1)Nc1ccc(Nc2ncnc3sc4c(c23)CCCC4)cc1 | 106%
43 | O=c1c(N=Nc2nccs2)c(-c2ccccc2)[nH]n1-c1nc(-c2ccccc2)cs1 | 24.5%
44 | CCOP1(=O)CC(C)=C(Cl)C(P(=O)(O)O)C1 (stereo not given) | 108%
45 | Cc1ccc(OCCn2ccc(=O)n(CCOc3ccc(Cl)cc3C(=O)c3cc(C)cc(C)c3)c2=O)cc1 | 84.1%
